# Shown are actives, neighbours in structure and some others; about 1.1% of the full set was active somewhere.
# Glioma ERSR ind – qHTS for Inducers of the Endoplasmic Reticulum Stress Response (ERSR) in Human Glioma: qHTS | U87-MG GRP78 promoter luciferase reporter, 16 h | Potency, µM, without a hit: at the top dose activation, actives largely listed as activators | actives 0.02% (n = 420,000) | AID 602332, 2012; note: series mostly up to about 76 µM; % of control where 0% means no effect; nearly all actives have a fitted effect of over 35% in size
#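 ERSR induction read as luciferase luminescence (Bright-Glo, 10 min at room temperature) in stably transfected human U87-MG glioma cells exposed to compounds for 16 h, using GRP78 as sensor.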
# Apoferritin bind – qHTS Assay for Identification of Novel General Anesthetics; Potency, µM (doses to about 77.5 µM), inactives show at the top dose activity change, negative = displacement, most hits filed as inhibitors; apoferritin/1-aminoanthracene competitive binding, fluorescence; actives 0.074% (n = 350,000); Ferritin light chain (Equus caballus), P02791; note: % is set by controls: 0 for no effect and ±100 for the full control effect; nearly all actives have a fitted effect of over 20% in size
# Target sequence (P02791 2-175 limits assumed): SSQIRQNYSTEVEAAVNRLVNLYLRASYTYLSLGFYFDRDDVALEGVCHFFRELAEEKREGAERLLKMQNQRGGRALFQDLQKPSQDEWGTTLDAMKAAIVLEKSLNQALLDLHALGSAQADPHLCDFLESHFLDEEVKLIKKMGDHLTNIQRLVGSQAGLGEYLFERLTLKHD
#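 Probe: 1-aminoanthracene (50% saturated, PBS). Protein: horse-spleen apoferritin, 10 uM. Incubation: 10 min, room temperature. Detection: 380 nm excitation, 535 nm emission. Analysis: normalized response, four-parameter Hill.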
# BCR signal inh – qHTS Assay to Find Inhibitors of Chronic Active B-Cell Receptor Signaling. Potency, µM (series often up to 46.1 µM), for inactives: at the top dose activity change, negative = inhibition, actives largely listed as inhibitors. AID 493014, 2011. actives 0.05% (n = 340,000). ABC-DLBCL IkBa-CBG/CBR reporter, luminescence ratio, 4 h; active = well fitted inhibition curve with a large enough effect in the signal ratio, with a control signal flat, not every such curve was filed as active; inconclusive = small, poorly fitted or top-dose-only effect, or effect the other way, or a change in a side signal; the % refers to the signal ratio;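 note: plate controls were basal doxycycline-induced cells for no effect and cells given 10 µM MG132 for full effect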
#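 Cell line TMD8 (human ABC DLBCL), stably expressing tet-inducible CBG68-IkBa fusion and CBR; IMDM/0.5% FBS; cpd up to 46 uM; dox induction, 4 h, 37C/5% CO2; dual luminescence; green/red ratio; MG132 control.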
# 12-LOX inh – Primary qHTS assay for inhibitors of human arachidonate 12S-lipoxygenase (ALOX12): Round 2; purified 12hLO, xylenol orange hydroperoxide absorbance; Potency, µM (doses to about 108 µM), without a hit: top-dose activity change, negative = inhibition, actives largely listed as inhibitors; actives 1.1% (n = 580,000); note: % is set by controls: 0 for no effect and ±100 for the full control effect
#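 Purified human 12hLO (150 nM final) in 25 mM Hepes, 0.01% Triton X-100, pH 7.0 was preincubated 15 min at room temperature with compound. Then 40 uM arachidonic acid was added, 30 min. Hydroperoxide was read by Fe-XO absorbance ratio 573/405 nm.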
# Numbers without * were called inactive; ? = inconclusive; . = no result given; ! = a repeat was not active; [ ] = remark or other dose. Unless noted, calls come from the whole dose curve; as a rule, active = well fitted curve in the direction sought with a large enough effect; inconclusive = small, poorly fitted or top-dose-only effect, or another doubt; inactive = no such curve, though single readings can be large; an effect the other way counts as inactive or inconclusive. Potency is the fitted concentration of half-maximal effect.
SMILES,Glioma ERSR ind,Apoferritin bind,BCR signal inh,12-LOX inh
CC(=O)Nc1cc(-c2ccc(CO)cc2)cn2c(-c3ccc(F)c(Cl)c3)cnc12,?,.,.,35µM*
c1ccc(OCc2nn3c(CN4CCOCC4)nnc3s2)cc1,.,.,.,10µM*
CSc1cccc(N2CC(C(=O)Nc3cccc(S(=O)(=O)N4CCCC4)c3)CC2=O)c1 (configuration not stated),-4%,.,0%,28µM*
COC(=O)c1sc(NC(=O)C2CCCCC2)c(C(=O)OC)c1C,.,.,.,-5%
Cc1ccc(NC(=S)NNC(=S)Nc2ccc(C)cc2C)cc1,-3%,-22%,18µM*,35µM*
O=c1cc(-c2ccccc2)[nH]c2ccccc12,-5%,-8%,11µM*,0%
CC(C)NCCCOc1ccc(C(C)(C)c2ccccc2)cc1,-5%,?,-1%,?
Cc1ccc(C)n1C1C(=O)N(Cc2ccc(C(C)C)cc2)c2ccc(OC(F)(F)F)cc21 (configuration not stated),.,.,.,16µM*
CN(CCC(=O)NC(=O)NCc1ccccc1)Cc1ccccc1,.,.,.,5%
CCOC(=O)c1cc2cc(C(=O)NC(C)CC)ccc2[nH]1 (configuration not stated),.,.,.,-16%
Fc1cccc(Nc2nc(-c3ccccc3)no2)c1,.,.,.,35µM*
CC(=O)N1c2c(cc(Br)cc2S(=O)(=O)NCC2COc3ccccc3O2)CC1C (configuration not stated),40µM*,-14%,0%,-20%
COc1ccc(Nc2nc3cc(-c4ccccc4C)sc3c(=O)n2C)cc1OC,0%,.,.,35µM*
Nc1ccc(-c2cn[nH]c2)cc1,.,.,.,-5%
NC(c1ccccc1)c1csc(Nc2cc(Oc3ccccc3)ncn2)n1 (configuration not stated),-3%,.,.,35µM*
C=CC[n+]1c(-c2ccc(C)cc2)csc1Nc1c(C)n(C)n(-c2ccccc2)c1=O,-5%,-6%,1%,28µM*
CN1CC(=O)N(C2CCC2)Cc2c(NCc3ccc(F)cc3)ncnc21,.,.,.,-3%[6.33 µM]
Cc1nn2c(c1-c1ccccc1N1CCCC1)N(C(=O)COc1ccccc1)CCC2,.,.,.,131%[176 µM]
CC(=O)Nc1ccc(NC(=S)NC(NC(=O)c2ccc(C)cc2)C(Cl)(Cl)Cl)cc1 (configuration not stated),.,.,.,32µM*
COc1ccc(-c2nc3cc(NC(=O)COc4ccc(F)cc4)ccc3o2)cc1,.,6%,.,?
S=C1NC2=C(CCCC2=C2SCCCS2)C(c2ccccc2)N1 (configuration not stated),-1%,-19%,13%,14µM*
CCN1CCN(C(=O)c2ccc3c(=O)n(Cc4ccccc4OC)c(=S)[nH]c3c2)CC1,-6%,-18%,5%,?
CC(=O)NCc1ccc(-c2csc(Nc3cccc(C(F)(F)F)c3)n2)o1,.,.,.,10µM*
CCc1ccccc1N/C=C(\C#N)c1nc(-c2ccc(C)cc2)cs1,.,.,.,1%
CCOc1ccc(CC(=O)N2CCN(c3cc(-c4cccs4)[nH]n3)CC2)cc1OCC,.,.,.,33%
SMILES,Glioma ERSR ind,Apoferritin bind,BCR signal inh,12-LOX inh
Cc1ccc(NC(=O)CSc2nc3c(cnn3-c3ccc(C)cc3)c(=O)[nH]2)cc1,.,.,.,-1%
COc1ccc(OCc2nnc3n2N=C(c2ccc(Br)cc2)CS3)cc1,-1%,14µM*,-15%,282%
COc1ccccc1Cc1c(-c2ccc(OC)c(OC)c2)nc2c(C)cc(Br)cn12,-3%,.,.,?
Cc1ccc(-c2nc3nc(CN4CCCC4)cc(=O)n3[nH]2)cc1,.,.,.,-6%
O=C(Nc1ccccc1)Nc1ncc([N+](=O)[O-])s1,-13%,-21%,?,?
COc1ccc(CCNC(=O)C(=O)NCc2n[nH]c(=O)c3ccccc23)cc1,.,.,.,-3%
C=CC#CC1(O)CC(C)[N+](C)(C)CC1C (configuration not stated),-5%,-2%,-2%,35µM*
C/C(=N/Nc1ccc(C(=O)O)cc1)c1ccc2c(c1)Nc1ccccc1S2,3%,.,.,28µM*
Cc1ccc(C)c(/C=C/C(=O)c2cccc(O)c2)c1,.,.,.,-19%

# Screening data deposited in PubChem by National Center for Advancing Translational Sciences (NCATS).
